Only some compounds are listed: those with a hit (about 10% of all), similar ones and a draw of the others.
GLS inh = glutaminase GLS (human) inhibition | O94925 | GLS enzymatic activity, qHTS titration | Potency, µM (top dose mostly 45.5 µM), most hits filed as inhibitors | 0.21% of 410,000 active | AID 624170
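Coupled fluorescence readout: glutamate oxidase/HRP/Amplex Red detect glutamate formed by hKGA from L-glutamine (1 mM solution added). Buffer 45 mM KH2PO4 pH 8.2, 0.02% Tween-20; reads at t0 and 30 min RT.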
JMJD2A Tudor = inhibitors of human JMJD2A Tudor domain; AlphaScreen JMJD2A-Tudor / H3K4me3 peptide binding; Potency, µM (top dose mostly 114 µM), usual class: inhibitors; AID 504339; O75164; 4.4% of 390,000 active; further: nearly all actives have a fitted effect of over 50% in size
Target sequence (O75164 whole entry, looked up, the tested form may be a part): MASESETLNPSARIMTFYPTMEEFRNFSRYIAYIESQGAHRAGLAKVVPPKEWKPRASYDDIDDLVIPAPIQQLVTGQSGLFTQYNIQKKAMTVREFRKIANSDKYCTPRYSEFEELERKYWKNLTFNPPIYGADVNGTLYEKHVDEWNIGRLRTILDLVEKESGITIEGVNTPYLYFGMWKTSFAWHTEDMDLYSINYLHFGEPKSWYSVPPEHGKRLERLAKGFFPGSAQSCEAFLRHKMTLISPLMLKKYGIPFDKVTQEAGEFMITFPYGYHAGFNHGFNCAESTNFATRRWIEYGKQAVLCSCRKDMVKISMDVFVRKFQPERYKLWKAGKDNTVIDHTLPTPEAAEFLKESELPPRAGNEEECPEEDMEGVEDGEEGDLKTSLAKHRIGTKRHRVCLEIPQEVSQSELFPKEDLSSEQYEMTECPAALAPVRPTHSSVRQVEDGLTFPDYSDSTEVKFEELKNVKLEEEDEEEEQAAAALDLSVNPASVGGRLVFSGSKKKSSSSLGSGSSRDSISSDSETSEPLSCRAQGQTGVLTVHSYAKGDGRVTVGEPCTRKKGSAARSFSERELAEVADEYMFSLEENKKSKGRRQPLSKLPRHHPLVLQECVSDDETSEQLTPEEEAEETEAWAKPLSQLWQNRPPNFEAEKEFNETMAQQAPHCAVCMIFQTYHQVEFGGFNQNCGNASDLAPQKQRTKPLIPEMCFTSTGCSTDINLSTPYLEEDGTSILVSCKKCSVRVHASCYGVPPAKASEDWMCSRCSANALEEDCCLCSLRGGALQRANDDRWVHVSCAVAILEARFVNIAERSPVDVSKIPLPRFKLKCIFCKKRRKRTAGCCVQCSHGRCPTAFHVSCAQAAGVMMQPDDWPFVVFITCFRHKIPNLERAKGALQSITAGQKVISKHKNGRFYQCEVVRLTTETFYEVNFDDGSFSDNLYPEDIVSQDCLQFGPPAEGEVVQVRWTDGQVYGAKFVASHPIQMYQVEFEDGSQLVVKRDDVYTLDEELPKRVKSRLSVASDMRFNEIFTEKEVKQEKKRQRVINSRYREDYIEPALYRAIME
L3MBTL1 block = blocks human L3MBTL1; AlphaScreen L3MBTL1–H3K9me1 peptide binding; Potency, µM (highest dose often 57.1 µM), hits mostly inhibitors; Q9Y468; 0.66% of 230,000 active; further: nearly all actives have a fitted effect of over 60% in size
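Displacement of a biotinylated histone H3(1-15) peptide monomethylated at Lys9 (75 nM) from L3MBTL1 (50 nM) was measured by AlphaScreen after a 30 min room-temperature compound incubation; cefsulodin titration served as intraplate control.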
HP1b chromo inh = inhibitors of HP1-beta chromodomain binding to methylated histone tails. AlphaScreen HP1-beta / biotin-H3K9me3 peptide binding. AID 540317. 0.56% of 390,000 active. Potency, µM (titrated, usually from 114 µM), usual class: inhibitors. P83916; further: nearly all actives have a fitted effect of over 70% in size
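Compound inhibition of the preformed complex between 50 nM HP1-beta and 50 nM biotinylated H3K9me3 peptide was read by AlphaScreen. Buffer was PBS pH 7.4 with 0.01% Tween-20. Incubations ran 30 min at room temperature, with 10 ug/mL donor/acceptor beads.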
BAZ2B inh = blocks human BAZ2B. Q9UIF8. Potency, µM (top dose mostly 114 µM), hits mostly inhibitors. AlphaScreen BAZ2B-H3K14Ac peptide displacement. 4.4% of 360,000 active; further: nearly all actives have a fitted effect of over 60% in size
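AlphaScreen luminescence quantifies BAZ2B engagement of H3K14Ac peptide; the protein and biotinylated peptide are both at 50 nM final, buffer PBS pH 7.4 with 0.01% Tween-20, all steps at room temperature.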
G9a inh = blocks human histone lysine methyltransferase G9a | G9a H3K9 monomethylation, AlphaScreen, 2 h | Potency, µM (titrated, usually from 102 µM), hits mostly inhibitors | 8.8% of 350,000 active; further: nearly all actives have a fitted effect of over 75% in size
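AlphaScreen read-out: biotin-H3K9 peptide (500 nM) methylation by 20 nM enzyme with 20 uM SAM, 2 h at room temperature after 15 min compound preincubation; anti-monomethyl H3K9 antibody plus donor/acceptor beads, 10 min dark.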
Hits are given with their value; 0 = inactive; ? = inconclusive; - = no result given; [ ] = another dose, or the depositor's remark. The call rests on the fitted dose curve; in most records, active means well fitted curve in the direction sought with a large enough effect; inconclusive means small, poorly fitted or top-dose-only effect, or another doubt; inactive means no such curve, though single readings can be large; an effect the other way counts as inactive or inconclusive.

SMILES	GLS inh	JMJD2A Tudor	L3MBTL1 block	HP1b chromo inh	BAZ2B inh	G9a inh
CN1CCN(C(=O)c2ccc(CSc3ccc(Cl)cc3)cc2)CC1	0	0	0	0	0	?
O=C(Nc1ccc(Cl)cc1Cl)c1cc(S(=O)(=O)N2CCC3(CC2)OCCO3)ccc1F	0	0	-	0	0	0
CCSc1cc(C)nc2c(-c3ccc(Cl)cc3)c(C)nn12	0	0	-	0	0	?
N#CCCN(Cc1cccnc1)S(=O)(=O)c1ccc(S(=O)(=O)N2CCCCCC2)cc1	0	0	0	0	0	0
COc1ccccc1-c1ccc(/C=C2/C=C(CC(C)C)OC2=O)o1	0	?	?	?	40µM	10µM
Cc1nc2sc(C(c3ccco3)N3CCN(c4ccccc4)CC3)c(O)n2n1 (stereo not given)	0	0	0	0	0	45µM
CCN1CCN(c2ccc(S(=O)(=O)N3CCCCC3)cc2NC(=O)/C=C/c2cccc(OC)c2OC)CC1	0	?	-	0	?	-
CC(=O)c1cccc(Nc2cc(C)nc3nc(-c4ccccc4C)nn23)c1	0	0	-	0	0	0
O=C(Nc1ccc(Cl)c(NC(=O)c2cccs2)c1)c1ccco1	0	0	0	0	0	56µM
CCOc1ccc(N2CC(C(=O)NCCN3C(=O)S/C(=C/c4cccnc4)C3=O)CC2=O)cc1 (stereo not given)	0	0	0	0	0	14µM
S=c1nc[nH]c2c1ncn2-c1ccccc1	0	0.631µM	-	0	-	-
N#Cc1c2ccc(OCC(=O)NCc3ccco3)cc2n2ccccc12	0	0	-	0	0	0[2.33 µM]
Cc1ccccc1OCCCn1c(-c2ccc(Cl)cc2)nc2ccccc2c1=O	0	0	-	0	0	0
Cn1c(=S)ccc2ccccc21	0	0	0	?	0	10µM
Cc1ccc(CO/N=C/c2c(O)cc(C)oc2=O)cc1	0	?	0	0	?	32µM
CCOc1ccc(NC(=O)Cc2ccccc2)c([N+](=O)[O-])c1	0	0	5.01µM	0	?	0
Cc1ccccc1C(=O)Nc1c(C(=O)N(CCN(C)C)Cc2ccco2)oc2ccccc12	0	0	-	0	?	0
COc1cc(-c2nnc(SCC(=O)N3CCCC3)o2)cc(OC)c1OC	0	0	0	0	0	0
CC(=O)Nc1ccc(S(=O)(=O)Nc2nc3ccccc3nc2Nc2ccc(S(N)(=O)=O)cc2)cc1	0	0	0	0	0	44.7µM
Cc1cc(Br)ccc1OCCN1CCCC1	0	25µM	0	?	?	-
O=C(O)c1sc(C(=O)O)c(-c2ccccc2)c1-c1ccccc1	0	-	-	-	-	-
Cc1ccc(C)n1-c1ccc(N(C)C)cc1	13µM	50µM	-	?	25µM	7.1µM
Cc1noc(C)c1-c1cncnc1NCc1cccnc1	-	-	-	-	-	0[0.501 µM]
CCC(=O)OCCNc1cc(Sc2nc3ccccc3s2)c2nonc2c1[N+](=O)[O-]	?	0	-	?	0	2µM
CC(C)(C)C1CCC(=NNC(=S)NCc2ccccc2)CC1 (stereo not given)	0	?	0	0	?	8.91µM
SMILES	GLS inh	JMJD2A Tudor	L3MBTL1 block	HP1b chromo inh	BAZ2B inh	G9a inh
Cc1ccc2c(c1)c1c(c(=O)n(-c3ccccc3)c(=O)n1CC(=O)N1CCCC1)n2C	0	0	-	0	0	0
COc1ccc(-c2noc(CSc3nnc(-c4ccc(Cl)cc4)n3C)n2)cc1OC	0	0	-	0	0	0
COc1ccc(-c2oc(NC(=O)CCl)c(C#N)c2-c2ccc(OC)cc2)cc1	0	?	-	0	50µM	50µM
CC1CCN(Cc2c(C(=O)O)nnn2-c2nonc2N)CC1	0	0	0	0	?	50.1µM
COc1ccc(CCNC(=O)Cn2cc(S(=O)(=O)Cc3ccccc3F)c3ccccc32)cc1OC	0	0	-	0	0	0
Cc1cccc(C(=O)NC2CCN(C(=O)NCc3ccccc3)CC2)c1	0	?	-	0	0	11µM
COc1ccccc1N1CCN(/N=C/c2cccc(OC)c2OC)CC1	0	?	0	?	35µM	50µM
O=C(O)CC12CC3CC(C1)CC(n1ncc(NCC4CCCO4)c(Cl)c1=O)(C3)C2 (stereo not given)	0	0	0	0	0	56µM
COc1ccc(/C=C/c2c(-c3ccc(OC)cc3)sc3ccc(N4CCOCC4)cc23)cc1	0	0	0	0	0	0
C#Cc1ccc([C@@H]2C=C(C(=O)OCC=C)O[C@H](OCCCCO)C2)cc1	0	0	0	0	50.1µM	?
CCOC(=O)c1ccc(NC(=O)NNS(=O)(=O)c2cc(OC)ccc2OC)cc1	0	0	-	0	0	71µM
Cc1ccc(S(=O)(=O)N2CCN(C)CC2)c(C)c1	0	0	-	0	0	0
S=C1NC(c2cccs2)=CC(c2ccc(Br)cc2)N1 (stereo not given)	?	?	0	0	?	16µM
CCCNC(=O)Nc1cc(OCC)c(N2CCOCC2)cc1OCC	0	0	0	0	0	0[12.7 µM]
Cc1cc(C)nc(-n2nc(C)c3c2N(Cc2ccccc2C)C(=O)CC3c2ccc(Cl)cc2)n1 (stereo not given)	0	0	-	0	0	0
CSc1ccccc1NC(=O)c1noc2c1CCC2	0	50µM	14µM	50µM	40µM	14µM
COc1ccc(C2CC(c3ccccc3)Oc3c(C)ccc(C(C)C)c32)cc1 (stereo not given)	-	0	-	0	-	-
Cc1cc2c(s1)c1cnn(Cc3ccc(C(C)(C)C)cc3)c(=O)c1n2C	-	0	-	-	-	-
COc1cc2[nH]c(=S)n(CC3CCCO3)c(=O)c2cc1OC (stereo not given)	0	79µM	-	0	0	?
COc1ccc2c(c1)c(C(=O)N/N=C/c1ccc(Br)cc1)c(C)n2C	0	0	0	0	0	0
COc1ccc(-n2c(SC)nc(O)c(Cc3ccccc3)c2=O)cc1	0	0	0	0	0	40µM
COc1cc(/C=N\NC(=O)CC#N)ccc1OC/C=C/c1ccccc1	0	79µM	-	0	56µM	0
COC(=O)Cc1ccc(NC(=O)c2ccc3c(c2)C(=O)N(Cc2ccco2)C3=O)cc1	0	0	-	0	0	-
COc1ccc(C2=Nc3nc(-c4ccccc4)cn3C(c3ccc(OC)cc3)C2)cc1 (stereo not given)	0	0	0	0	0	22µM
O=C(Nc1cc(Cl)ccc1Cl)Nn1cnnc1	0	0	-	0	0	0
O=C1S/C(=C\c2ccc(N3CCOCC3)o2)C(=O)N1Cc1ccc(F)cc1	?	?	0	0	0	?
Cc1nc(Nc2c(Cl)cccc2Cl)sc1C(=O)Nc1ccccc1	0	0	0	0	?	50µM

Screening data as filed in PubChem BioAssay.
